Results: PubChem BioAssay AID651814 (National Center for Advancing Translational Sciences (NCATS), 2012)
Among all 2,100 compounds or so, about 590 (28%) were called active. Roughly 42% stayed inconclusive and do not appear here. Calls come from the whole dose curve; as a rule, active = well fitted inhibition curve with a large enough effect; inconclusive = small, poorly fitted or top-dose-only effect; inactive = flat fitted curve, though single readings scatter. The list shows a part of the results.
Note: nearly all actives have a fitted effect of over 70% in size.
Potency is the fitted concentration of half-maximal effect.
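Throughout, for max response: % of control where 0% means no effect; active compounds raise eYFP fluorescence by blocking Vif-driven A3F loss.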

These compounds were tested against DNA dC->dU-editing enzyme APOBEC-3F (Homo sapiens) (UniProt Q8IUX4) (assay: qHTS for inhibitors of Vif-A3F interactions: Cherry picks). Conditions: HeLa A3F-eYFP + Vif (tagged APOBEC3F with the HIV-1 protein that degrades it), eYFP fluorescence, 24 h.
DNA dC->dU-editing enzyme APOBEC-3F (Homo sapiens), sequence (Q8IUX4 whole entry, looked up): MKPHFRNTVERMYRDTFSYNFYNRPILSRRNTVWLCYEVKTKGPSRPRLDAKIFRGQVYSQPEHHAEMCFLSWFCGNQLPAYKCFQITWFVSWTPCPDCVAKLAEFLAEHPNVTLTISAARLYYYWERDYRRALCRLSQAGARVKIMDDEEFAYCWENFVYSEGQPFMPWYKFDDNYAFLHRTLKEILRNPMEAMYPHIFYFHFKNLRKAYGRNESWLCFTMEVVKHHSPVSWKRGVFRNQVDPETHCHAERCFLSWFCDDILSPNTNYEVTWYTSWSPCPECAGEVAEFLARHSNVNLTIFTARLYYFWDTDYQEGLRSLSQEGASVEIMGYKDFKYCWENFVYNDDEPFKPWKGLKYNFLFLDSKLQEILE
Method in brief: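 Read-out: yellow fluorescence (ex 488 nm, em 500-530 nm) by laser-scanning cytometer after 24 h compound exposure, several concentrations, at 37 deg C. Cells: HeLa line stably co-expressing Vif and C-terminally eYFP-tagged A3F; MG132 served as positive control.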
`O=C(Nc1cc(F)cc(F)c1)c1ccc(NCCc2ccccc2)c([N+](=O)[O-])c1` was tested, and the Potency was 20.6 µM (active). In the case of `COc1ccc(C2=NOC(C(=O)NCc3ccc(F)cc3)C2)cc1` (centres undefined), the max response is reported as -16.1% (inactive). `CCc1ccc(N=Nc2ccc(O)c3[nH]cnc23)cc1` was tested, and the Potency was 13 µM (active). In the case of `c1ccc2c(CCc3c[nH]c4ccccc34)ccnc2c1`, the Potency is reported as 20.6 µM (active). With `O=C(N=c1ccn(-c2nc3ccccc3nc2NS(=O)(=O)c2ccc(Cl)cc2)cc1)c1cccs1` the Potency was 13 µM (active). In the case of `CCOC(=O)c1c(CC(C)C)csc1/N=C/C1C(=O)CCCC1=O`, the max response is reported as -3.21% (inactive). In the case of `COc1ccc2nc(C)cc(SCC(=O)N/N=C/c3cccc4ccccc34)c2c1`, the Potency is reported as 11.2 µM (active). With `O=C1/C(=C\c2cc([N+](=O)[O-])ccc2O)SC(=S)N1Cc1ccc(Cl)cc1` the Potency was 20.6 µM (active). With `O=C(Oc1ccc(Cl)c2cccnc12)c1ccco1` the max response was -0.0527% (inactive). `C=CCN1C(=O)/C(=C/c2ccc(O)c(OC)c2)S/C1=N/c1nccs1` was tested, and the max response was -0.164% (inactive). With `Cc1ccc(C)c(N2CCN(C(=O)c3cccn4c(=O)c5sccc5nc34)CC2)c1` the max response was -29.7% (inactive). In the case of `O=C(O)c1cc(-c2ccc(/C=C3/SC(=S)N(Cc4ccccc4)C3=O)o2)ccc1Cl`, the Potency is reported as 13 µM (active). In the case of `O=C1c2ccccc2-c2nc3ccccc3cc21`, the max response is reported as -23.6% (inactive). `CCOC(=O)c1sc(NC(=S)NC(=O)c2ccco2)nc1C` was tested, and the max response was 0.261% (inactive). In the case of `COc1ccc(Cn2c(C)nc3c(c2=O)c2nc4ccccc4nc2n3Cc2ccco2)cc1`, the Potency is reported as 14.6 µM (active). With `CCn1c(O)c(/C=N/NC(=O)c2ccncc2)c(=O)n(CC)c1=S` the max response was -6.26% (inactive). For `Cc1cc2nc3s/c(=C/c4ccc(-c5ccccc5C(=O)O)o4)c(=O)n3c2cc1C`, the Potency was 20.6 µM (active). In the case of `COC(=O)C1=C(Nc2ccc(C)cc2)C=C(C)C(C(=O)OC)C1c1cccc(OC)c1` (centres undefined), the max response is reported as -20.5% (inactive). For `C/C(=N\NC(=S)NCc1ccccc1)c1cccs1`, the max response was -3.71% (inactive). `COC(=O)c1cc(NC(=O)c2ccccc2)c(=O)oc1/C=C/Nc1ccc(Oc2ccccc2)cc1` was tested, and the max response was -22% (inactive). For `COc1ccc(OC)c(CNc2nc3ccc(C)cc3n3nnnc23)c1`, the max response was -21.9% (inactive). In the case of `O=C(NC(=S)Nc1ccc(N2CCCCC2)c(Cl)c1)c1ccc2c(c1)OCCO2`, the max response is reported as -28.8% (inactive). For `Fc1ccc(-c2cnn3c(-c4cccs4)ccnc23)cc1`, the Potency was 4.98 µM (active). With `Nc1c(C(=O)Nc2ccc(S(=O)(=O)N3CCCC3)cc2)sc2nc3ccc(OC(F)(F)F)cc3cc12` the Potency was 20.6 µM (active). `CS(=O)(=O)Nc1ccc(C2=NN(S(=O)(=O)c3ccccc3)C(c3cccs3)C2)cc1` (centres undefined) was tested, and the max response was -22.9% (inactive). In the case of `Cn1nnc2c[n+](CC(=O)c3ccc(Cl)cc3)cc(Br)c21`, the Potency is reported as 17.7 µM (active). With `Cc1ccc(S(=O)(=O)N2CCCCC2CCNC(=O)C(=O)NCc2ccco2)cc1` (centres undefined) the max response was -26.1% (inactive). For `C=CCSc1nnc(C)c(/C=C/Nc2ccc(Cl)cc2)n1`, the Potency was 20.6 µM (active). For `Cc1coc(NC(=O)CSc2nc(-c3ccncc3)cc(C(F)(F)F)c2C#N)n1`, the Potency was 13 µM (active). In the case of `N#Cc1c(Nc2ccccc2)[n+]([O-])c2ccc(Cl)cc2[n+]1[O-]`, the max response is reported as -2.22% (inactive). For `Oc1ccc(C=NNC(=S)Nc2ccc(F)cc2)c(O)c1`, the max response was -2.9% (inactive). In the case of `S=C(NN=Cc1ccccn1)Nc1ccccn1`, the max response is reported as 1.89% (inactive). `Clc1ccc(/C=N/NC2=Nc3cccc4cccc2c34)cc1` was tested, and the Potency was 14.6 µM (active). In the case of `Cc1csc(NC(=O)CCC(=O)N(CC(=O)NC2CCCC2)Cc2ccccc2)n1`, the max response is reported as 0.176% (inactive). For `CCS(=O)(=O)N1N=C(c2ccc(C)cc2)CC1c1cc2ccc(OC)cc2nc1Cl` (centres undefined), the max response was -11.9% (inactive). `COc1ccc(C2CC(c3ccncc3)=NN2c2ccc(S(N)(=O)=O)cc2)cc1` (centres undefined) was tested, and the Potency was 16.4 µM (active). For `C(=C\c1c[nH]c2ccccc12)/c1nccc2ccccc12`, the Potency was 10.3 µM (active). `C(=Cc1c[nH]c2ccccc12)c1nccc2ccccc12` was tested, and the Potency was 20.6 µM (active). `Cc1ccc2c(/C=C/c3c[nH]c4ccccc34)ccnc2c1C` was tested, and the Potency was 14.6 µM (active). In the case of `c1ccc2c(c1)nc(N1CCOCC1)c1nnnn12`, the max response is reported as -7.94% (inactive). `O=C(Nc1ncccn1)c1ccc([N+](=O)[O-])o1` was tested, and the max response was -18.8% (inactive). With `CCOC(=O)CCc1ccc(NC(=O)/C=C/c2ccc([N+](=O)[O-])o2)cc1` the Potency was 8.2 µM (active). `COC(=O)c1sc(NC(=O)c2ccc([N+](=O)[O-])o2)c(C#N)c1C` was tested, and the max response was -29.9% (inactive). With `N#CCc1ccc(NC(=O)/C=C/c2ccc([N+](=O)[O-])o2)cc1` the Potency was 4.11 µM (active). For `O=[N+]([O-])c1ccccc1C=NNC(=S)NN=Cc1ccccc1[N+](=O)[O-]`, the max response was -27.9% (inactive). For `O=C1C(=Cc2ccccc2[N+](=O)[O-])Cc2ccccc21`, the Potency was 18.4 µM (active). With `Nc1ccccc1C=C1Cc2ccccc2C1=O` the Potency was 11.6 µM (active). For `CCN1C/C(=C/c2cccc([N+](=O)[O-])c2)C(=O)/C(=C/c2cccc([N+](=O)[O-])c2)C1`, the max response was -17.2% (inactive). In the case of `CC(NC(=S)Nc1cccc(C(F)(F)F)c1)C(C)(C)C` (centres undefined), the max response is reported as 1.09% (inactive). For `Cc1[nH][nH]c(=O)c1C(c1c(C)[nH][nH]c1=O)c1cn(Cc2ccccc2Cl)c2ccccc12`, the max response was -24.8% (inactive). In the case of `Cc1ccc2nc(/C(C#N)=C/c3ccc(O)c(O)c3)[nH]c2c1`, the Potency is reported as 15.8 µM (active). With `COc1cc(/C=C(\C#N)c2nc3ccc(C)cc3[nH]2)ccc1OC(C)C` the Potency was 20.6 µM (active). In the case of `C=CCNC(=S)N/N=C/c1ccc(C)cc1C`, the max response is reported as -2.08% (inactive). For `COc1ccccc1NS(=O)(=O)c1cc([N+](=O)[O-])ccc1N/N=C/c1c(C)[nH]c2ccccc12`, the Potency was 1.98 µM (active). `O=C(N/N=C/c1c[nH]c2ccccc12)C1COc2ccccc2O1` (centres undefined) was tested, and the max response was 4.43% (inactive). In the case of `O=[N+]([O-])c1ccc(N/N=C/c2c[nH]c3ccccc23)cc1`, the Potency is reported as 14.6 µM (active). `COc1ccccc1NS(=O)(=O)c1cc([N+](=O)[O-])ccc1N/N=C/c1c[nH]c2ccccc12` was tested, and the Potency was 13 µM (active). For `CCN(CC)c1ccc(NC(=O)c2ccc(=O)[nH]c2)cc1S(=O)(=O)Nc1ccccc1OC`, the max response was -20.2% (inactive). For `Cc1[nH]c2ccccc2c1/C=N/Nc1ccc([N+](=O)[O-])cc1`, the Potency was 18.4 µM (active). `O=C(NN(c1ccccc1)c1ccccc1)c1ccc([N+](=O)[O-])o1` was tested, and the max response was -20.2% (inactive). In the case of `N#C/C=C/N1CCN(C(=O)c2ccco2)CC1`, the max response is reported as 0.169% (inactive). `CCOc1c(Cl)cc(/C=N/NC(N)=S)cc1OC` was tested, and the max response was -28.8% (inactive). `Cc1ccc(NC(=O)Cc2ccc(-n3cccc3)cc2)c(C)c1` was tested, and the max response was -1.25% (inactive). In the case of `CC1=CN2C(=N)/C(=C/c3ccc([N+](=O)[O-])o3)C(=O)N=C2S1`, the Potency is reported as 14 µM (active). For `Cc1ccc(NC(=O)/C=C/c2ccc([N+](=O)[O-])s2)c(C)c1`, the Potency was 5.17 µM (active). `O=C1c2ccccc2C(=O)c2c(/C=C/N3CCCCC3)ccnc21` was tested, and the Potency was 20.6 µM (active). `Cc1cc(C(F)(F)F)c(C#N)c(SCC(=O)Nc2nc3ccccc3s2)n1` was tested, and the Potency was 20.6 µM (active). For `COc1cc(/C=C2/CC/C(=C/c3ccc(O)c(OC)c3)C2=O)ccc1O`, the max response was -11.3% (inactive). For `Clc1ccsc1-c1csc(-c2cccnc2)n1`, the max response was -27.5% (inactive). With `COc1cc(/C=C(\C#N)c2nc3ccccc3[nH]2)ccc1OCc1ccccc1F` the Potency was 18.4 µM (active). For `CCOC(=O)c1cc(-c2ccccc2C)n(CC2CC(c3ccc(OC)cc3)=NO2)n1` (centres undefined), the max response was 6% (inactive). With `COc1cc(/C=C/c2ccnc3ccccc23)ccc1N(C)C` the Potency was 9.2 µM (active). `COc1ccc(NC(=O)CSc2nc3c(oc4ccccc43)c(=O)n2Cc2ccco2)cc1Cl` was tested, and the Potency was 14.6 µM (active). In the case of `N#C/C(=C\c1ccc([N+](=O)[O-])o1)c1nc2ccccc2[nH]1`, the Potency is reported as 5.17 µM (active). In the case of `COc1cc(/C=C2\SC(=S)N(NC(=O)c3ccccc3O)C2=O)ccc1O`, the max response is reported as -22.7% (inactive). With `CC[n+]1ccccc1/C=C1\Sc2ccc(C)cc2N1C` the Potency was 23.1 µM (active). `CC(=O)c1ccc2cccc3c2c1N=CN3C` was tested, and the Potency was 15.8 µM (active). In the case of `CC(=O)Nc1ccc(S(=O)(=O)Nc2nc3ccccc3nc2Nc2ccc(N)cc2)cc1`, the max response is reported as -0.838% (inactive). In the case of `COc1cc2nc(/C=C/c3ccc(N(C)C)cc3)sc2cc1SC`, the Potency is reported as 20.6 µM (active). With `Nc1ccc2nc(-c3ccccc3)c(-c3ccccc3)nc2c1` the max response was -17.1% (inactive). In the case of `Nc1ccccc1/C=C/c1ccnc2ccccc12`, the Potency is reported as 23.1 µM (active). `COc1cc(OC)c(C2Nc3cccc4cccc(c34)N2)c(OC)c1` was tested, and the max response was -0.492% (inactive). With `Nc1c(C(=O)Nc2ccc(F)cc2)sc2nc(-c3cccs3)cc(C(F)(F)F)c12` the Potency was 1.64 µM (active). In the case of `Cc1cc(-c2nc(C)c(C(=O)NN)s2)no1`, the max response is reported as -13.4% (inactive). `c1ccc2[nH]c(NN=C3CCCCCC3)nc2c1` was tested, and the max response was 2.02% (inactive). With `CC1CCN(c2ccc3c(c2)S(=O)(=O)c2cccc(C(=O)NCc4cccc(F)c4)c2C3=O)CC1` the Potency was 14 µM (active). `COc1ccc(NC(=O)C2Cc3c(-c4ccc(NC(C)=O)cc4)ccnc3O2)cn1` (centres undefined) was tested, and the max response was -27.7% (inactive). For `CN1C2CCC1/C(=C/c1cccn1C)C(=O)/C2=C\c1cccn1C`, the Potency was 16.4 µM (active). In the case of `COc1ccc(/C=N/n2cc(-c3ccccc3)nc2N)cc1`, the max response is reported as -18.9% (inactive).
